Laboratory results: the supplement of paper PMC10981050
Where “and” joins values, the source holds several entries; their conditions need not be identical. Equal entries are not always repeated. Structures can show the parent of a compound that is named as a salt.

What was measured:
Test in all cases: cell viability relative to vehicle control; higher = less cytotoxic
Details in all cases: 10 µM
K562 = tested on: K562
Method in brief: (§1)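 Screening covered the Selleck bioactive, kinase and epigenetic probe libraries, less identity-inconsistent compounds, on CRISPR-edited mutant clones and isogenic wild-type clones of four leukaemia lines. Cells, at 2000 per well in 50 µL medium, received a single 10 µM acoustically dispensed dose. After 48 h the supernatant was removed and CellTiter-Glo luminescence was read. Viability was analysed in Genedata Screener as percent of the on-plate vehicle control.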

MARIMO = tested on: MARIMO
Method in brief: as §1

MOLM14 = tested on: MOLM14
Method in brief: as §1

OCI-AML2 = tested on: OCI-AML2
Method in brief: as §1

Compound	cell viability (K562; SRSF2 genotype: SRSF2 P95H/wt)	cell viability (K562; SRSF2 genotype: SRSF2 wt/wt) [%]	cell viability (MARIMO; SRSF2 genotype: SRSF2 P95H/wt) [%]	cell viability (MARIMO; SRSF2 genotype: SRSF2 wt/wt) [%]	cell viability (MOLM14; SRSF2 genotype: SRSF2 P95H/wt) [%]	cell viability (MOLM14; SRSF2 genotype: SRSF2 wt/wt) [%]	cell viability (OCI-AML2; SRSF2 genotype: P95H/wt) [%]	cell viability (OCI-AML2; SRSF2 genotype: wt/wt) [%]
CC(C)C(C(=O)O)N1C(=O)C(=Cc2ccc(Br)cc2)SC1=S (configuration not stated)	105%	102	98.4	105	100	100	102	109
N#Cc1cc(-c2n[nH]c(-c3ccncc3)n2)ccn1 [Topiroxostat]	90.1% and 106%	94	104	111	104	103	98.8	100
CC(C)(C#N)c1cc(Cn2cncn2)cc(C(C)(C)C#N)c1 [Anastrozole]	102% and 109%	107	97.4	105	103	99.1	93.5	95.3
C[C@H](Nc1ncnc2[nH]cnc12)c1cc2ccc(F)cc2nc1-c1ccccn1	90.3% and 89.3%	91.5	81.5	85	69.2	67	64.5	73.4
COC(=O)Nc1nc2cc(Sc3ccccc3)ccc2[nH]1 [Fenbendazole (Panacur)]	17.8% and 31.8%	32.8	27.3	10.4	9.32	4.51	9.8	12.7
Cc1cc(N2CCCCC2)nc2ccccc12	97% and 102%	98.3	93.6	106	98.8	109	96.6	103
CN1CCC(=C2c3ccccc3CCc3cccnc32)CC1 [Azatadine dimaleate]	100% and 108%	94.1	92.2	102	91.9	100	88	99
Nc1ncn([C@@H]2O[C@H](CO)[C@@H](O)[C@H]2O)c(=O)n1 [Azacitidine (Vidaza)]	47.4% and 45.7%	52.2	45.5	52.8	45.7	40.3	35.8	34.3
CC(=O)OCc1ccccc1 [Benzyl acetate]	103% and 94.2%	100	96.5	105	97	107	98.3	98.4
CC(C)(C)C(=O)Nc1ccc2c(c1)C(=O)C(=O)c1ccccc1-2 [SF1670 (PTEN inhibitor)]	84.3% and 70.9%	56.8	2.56	70.5	88.4	39.2	65.8	76.2
C[C@@H](OC[C@@]1(c2ccccc2)CC[C@]2(CCC(=O)N2)CN1)c1cc(C(F)(F)F)cc(C(F)(F)F)c1 [Rolapitant]	54% and 72.1%	68.8	52.3	48.8	54.5	44.5	45.2	39.1
CC(C)C[C@H](NP(=O)(O)O[C@@H]1O[C@@H](C)[C@H](O)[C@@H](O)[C@H]1O)C(=O)N[C@@H](Cc1c[nH]c2ccccc12)C(=O)O [Phosphoramidon Disodium Salt]	104% and 101%	92.3	101	106	95.5	104	98.6	96.9
CC(C)C1=CC2=CC[C@@H]3[C@](C)(CCC[C@@]3(C)C(=O)O)[C@H]2CC1 [Abietic Acid]	113% and 104%	98.8	105	115	99.5	105	90.9	95.5
CC(C)(O)CC[C@@H](O)[C@](C)(O)[C@H]1CC[C@@]2(O)C3=CC(=O)[C@@H]4C[C@@H](O)[C@@H](O)C[C@]4(C)[C@H]3CC[C@]12C [20-Hydroxyecdysone]	104% and 98.5%	102	109	107	106	106	101	111
CC1(C)[C@@H](O[C@H]2O[C@H](C(=O)O)[C@@H](O)[C@H](O)[C@H]2O[C@@H]2O[C@H](C(=O)O)[C@@H](O)[C@H](O)[C@H]2O)CC[C@]2(C)[C@H]3C(=O)C=C4[C@@H]5C[C@@](C)(C(=O)O)CC[C@]5(C)CC[C@@]4(C)[C@]3(C)CC[C@@H]12 [Ammonium Glycyrrhizinate (AMGZ)]	101% and 111%	107	107	102	104	106	112	95.4
Cc1ccc(C(C)C)cc2c(C)ccc1-2 [Guaiazulene]	97.5% and 99%	110	102	101	93.5	105	107	93.4
CC(C)(CNC(=O)c1cccc(-c2noc(C(F)(F)F)n2)c1)c1coc(-c2ccccc2)n1	89.2% and 87.4%	94.5	82.1	82.6	91	96	52.5	67.2
CCCCC(=O)OCC(=O)[C@H]1[C@H](C)C[C@H]2[C@@H]3C[C@H](F)C4=CC(=O)C=C[C@]4(C)[C@@]3(F)[C@@H](O)C[C@@]21C [Diflucortolone valerate]	96.5% and 92.7%	104	95.1	98.2	92	96	99.4	118
OC(CC1c2ccccc2-c2cncn21)C1CCCCC1 (configuration not stated)	85.4% and 94.1%	97.5	80	93.1	90.6	93.5	89.8	99.7
CC(C)c1nc(CN(C)C(=O)N[C@H](C(=O)N[C@@H](Cc2ccccc2)C[C@H](O)[C@H](Cc2ccccc2)NC(=O)OCc2cncs2)C(C)C)cs1 [Ritonavir]	89.2% and 88.4%	82.6	81.9	95	81.8	88.3	102	89.3
CC(=O)N1CCN(CCOc2ccc(C3CCN(C4=Nn5c(nnc5C(F)(F)F)CC4)CC3)cc2)CC1	68.5% and 73%	71.5	60.6	57.4	53.5	53.2	49.8	59.7
COc1cc2c(cc1OC(C)C)[C@H](c1ccc(Cl)cc1)N(c1ccc(N(C)C[C@H]3CC[C@H](N4CCN(C)C(=O)C4)CC3)cc1)C(=O)C2	68.8% and 72.1%	68.4	67.8	71.8	0.15	0.13	0.22	2.94

Compound	cell viability (K562; SRSF2 genotype: SRSF2 P95H/wt)	cell viability (K562; SRSF2 genotype: SRSF2 wt/wt) [%]	cell viability (MARIMO; SRSF2 genotype: SRSF2 P95H/wt) [%]	cell viability (MARIMO; SRSF2 genotype: SRSF2 wt/wt) [%]	cell viability (MOLM14; SRSF2 genotype: SRSF2 P95H/wt) [%]	cell viability (MOLM14; SRSF2 genotype: SRSF2 wt/wt) [%]	cell viability (OCI-AML2; SRSF2 genotype: P95H/wt) [%]	cell viability (OCI-AML2; SRSF2 genotype: wt/wt) [%]
CCCC(CCC)C(N)=O [Valpromide]	96.1% and 94.6%	100	99.5	101	102	99.5	95	107
CNC(=O)c1ccccc1Sc1ccc2c(/C=C/c3ccccn3)n[nH]c2c1 [Axitinib]	8.75% and 13.3%	14	57	65.2	29.5	15.3	36.9	34
O=C1OC(COc2ccccc2[N+](=O)[O-])CC1Cc1ccccc1 (configuration not stated)	95.1% and 98.1%	101	93.5	103	108	106	117	103
COc1ccc(Cl)c(Nc2nc3ccccc3nc2NS(=O)(=O)c2cccc(NC(=O)C(C)(C)N)c2)c1 [Pilaralisib (XL147)]	87.3% and 96.2%	84	68.6	66	59.3	55	52.3	54.6
O=C(O)C1=CO[C@@H](O[C@@H]2O[C@H](CO)[C@@H](O)[C@H](O)[C@H]2O)[C@H]2[C@@H]1C=C[C@]2(O)CO [Monotropein]	110% and 104%	107	101	106	104	104	90.7	103
CCn1c2ccccc2c2cc(CNCc3ccccc3OC)ccc21 [HLCL-61 hydrochloride]	81.8% and 88%	84.8	73.9	84.8	75	88.9	65.8	76.6
CC(C)c1cc(-c2ccc(F)c3ccccc23)nc(N)n1	95.5% and 96.7%	94.9	89.5	98.3	93.1	97.9	89.7	101
CCC(C)CC(C)CCCCCCCCC(=O)NC1CC(O)C(O)NC(=O)C2C(O)CCN2C(=O)C(C(O)CC(N)=O)NC(=O)C(C(O)C(O)c2ccc(O)cc2)NC(=O)C2CC(O)CN2C(=O)C(C(C)O)NC1=O (configuration not stated) [Pneumocandin B0]	96.7% and 91.6%	90	97	95.1	93.5	98.7	95.7	91.8
Cc1ncc(-c2ccnc(Nc3ccc(S(C)(=O)=O)cc3)n2)n1C(C)C	45.1% and 45.5%	32.4	10.9	5.22	1.23	0.38	0.94	15.2
Nc1c(CC(=O)O)cccc1C(=O)c1ccc(Br)cc1 [Bromfenac Sodium]	106% and 105%	97.3	105	98.3	102	102	107	104
S=c1nc[nH]c2nc[nH]c12 [6-Mercaptopurine (6-MP) Monohydrate]	70.9% and 60.5%	39.7	104	96.8	87.4	71.8	103	94.1
CCOc1cc2ncc(C#N)c(Nc3ccc(OCc4ccccn4)c(Cl)c3)c2cc1NC(=O)/C=C/CN(C)C [Neratinib (HKI-272)]	68.5% and 66.3%	62.6	42.1	41.8	54.1	53.4	13.3	36.9
Cc1cc(Nc2ccc(NC(=O)c3ccc(Nc4ccnc5ccccc45)cc3)cc2)nc(N)n1	1.14% and 0.97%	2.69	0.48	0.36	0.33	0.25	0.22	0.27
CC1OC2OC3C(OCC(O)C3O)OC(=O)C34CCC(C)(C)CC3C3=CCC5C6(C)CC(O)C(OC7OC(CO)C(O)C(O)C7OC7OCC(OC(=O)CC(C)(O)CC(=O)OC1C(OC1OCC(O)C(O)C1O)C2O)C(O)C7O)C(C)(CO)C6CCC5(C)C3(C)CC4O (configuration not stated) [Tubeimoside II]	23.1% and 15.2%	16.7	46.2	70.6	51.2	86.1	28.5	38.4
COc1cc2c(Oc3ccc4[nH]c(C)cc4c3F)ccnc2cc1OCC1(N)CC1 [Anlotinib (AL3818) dihydrochloride]	19.7% and 32.9%	24.9	5.61	5.93	9.28	3.53	17.5	17.3
Cc1cc(N2CCOCC2)ccc1Nc1nc(NC2CCCCC2)c2[nH]cnc2n1	86.8% and 92.1%	94.6	53	53.9	49.6	39	37.8	39.8
C[C@]12C[C@@H](O)[C@@H]3C[C@@]1(O[C@@H]1O[C@H](CO)[C@@H](O)[C@H](O)[C@H]1O)[C@@]3(COC(=O)c1ccccc1)C(=O)O2 [Albiflorin]	103% and 108%	107	96.9	94.5	104	98.4	98.3	92.9
CCCOc1ccc2[nH]c(NC(=O)OC)nc2c1 [Oxibendazole]	15.3% and 34.8%	28	6.59	7.72	10.9	3.24	4.68	8.07
CC(C)CCn1c(CN2CCN(C(=O)C3CC3)CC2)nc2c1c(=O)n(C)c(=O)n2C	105% and 116%	112	99.7	102	105	104	114	116
CC[C@@H](CO)NCCN[C@@H](CC)CO [Ethambutol HCl]	99.5% and 99.3%	98.7	99.4	112	100	102	104	107
Nc1nnc(-c2cccc(Cl)c2Cl)c(N)n1 [Lamotrigine]	95.7% and 94.8%	95	94.7	107	102	103	101	98.3
CC(C)OC(=O)C(C)(C)Oc1ccc(C(=O)c2ccc(Cl)cc2)cc1 [Fenofibrate (Tricor, Trilipix)]	80.4% and 86.4%	85.1	79.2	81.2	93.7	98.5	67.1	82.8
